Assay results reported in PubChem BioAssay.
For some of these results: Results with a measured potency or affinity are listed apart. Activity calls are given as the source filed them. Unless noted, the rule behind the calls is not given here.

What was measured:
[1] = antimalarial activity against Dd2 strain (AID 2302;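 active = growth inhibition above 50% at the single 2 µM test dose, taken to imply half-maximal potency below 2 µM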;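 note: 0% = DMSO untreated growth and 100% = chloroquine plus artemisinin killed control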); settings: P. falciparum Dd2 in RBCs, LDH growth readout, 72 h; at 2 µM; stronger effect = higher value
[2] = HepG2 cytotoxicity, primary screen, cytotoxicity control for P. falciparum antimalarial project, cell-based, ATP luminescence (AID 2303;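 active = inhibition above 50%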;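 note: 0% = DMSO wells and 100% = digitonin-killed cells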); settings: HepG2 viability, 24-48 h, at 10 µM, stronger effect = higher value
[3] = target: L-lactate dehydrogenase (Plasmodium falciparum (isolate CDC / Honduras)) (UniProt Q27743); assay: PfLDH activity inhibition – cell lysate, 3D7 strain, counter-screen for P. falciparum growth inhibition project (AID 2304);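 note: 0% = vehicle and 100% = reference inhibitor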; settings: P. falciparum 3D7 crude extract, LDH APAD/NBT absorbance; at 2 µM; stronger effect = higher value
[4] = inhibition of 3D7 malaria parasite growth – strain 3D7 (AID 2306);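 note: 0% = DMSO wells and 100% = chloroquine plus artemisinin control wells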; settings: P. falciparum 3D7 erythrocytic growth, LDH absorbance, 72 h; at 2 µM; stronger effect = higher value
[5] = target: Calcium-dependent protein kinase 1 (Plasmodium falciparum (isolate 3D7)) (UniProt P62344); assay: PfCDPK1 kinase inhibitors, biochemical, TCAMS library (AID 1159585; cut-off not given, nearly all actives have IC50 up to about 0.98 µM;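 note: inhibitors leave more ATP so luminescence rises with inhibition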); settings: recombinant PfCDPK1, Kinase-Glo ATP depletion luminescence
[6] = target: Plasmodium falciparum protein kinase 6 (PK6, PF3D7_1337100) (UniProt Q8IDW1); assay: PfPK6 kinase inhibitors, biochemical, TCAMS library (AID 1159586); settings: recombinant PfPK6, Kinase-Glo ATP depletion luminescence
[7] = target: Protein kinase 7 (PK7), Plasmodium falciparum 3D7 (PF3D7_0213400) (UniProt Q7YTF7); assay: inhibition of Plasmodium PK7 catalytic activity – biochemical, TCAMS antimalarial set, Kinase-Glo luminescence (AID 1159587); settings: recombinant PfPK7, Kinase-Glo ATP depletion luminescence
[8] = target: Calcium-dependent protein kinase 4 (Plasmodium falciparum (isolate 3D7)) (UniProt Q8IBS5); assay: PfCDPK4 kinase inhibitors, biochemical, TCAMS library (AID 1159588; cut-off not given, nearly all actives have IC50 up to about 0.91 µM); settings: recombinant PfCDPK4, Kinase-Glo ATP depletion luminescence
Calcium-dependent protein kinase 4 (Plasmodium falciparum (isolate 3D7)), sequence (Q8IBS5 whole entry, looked up): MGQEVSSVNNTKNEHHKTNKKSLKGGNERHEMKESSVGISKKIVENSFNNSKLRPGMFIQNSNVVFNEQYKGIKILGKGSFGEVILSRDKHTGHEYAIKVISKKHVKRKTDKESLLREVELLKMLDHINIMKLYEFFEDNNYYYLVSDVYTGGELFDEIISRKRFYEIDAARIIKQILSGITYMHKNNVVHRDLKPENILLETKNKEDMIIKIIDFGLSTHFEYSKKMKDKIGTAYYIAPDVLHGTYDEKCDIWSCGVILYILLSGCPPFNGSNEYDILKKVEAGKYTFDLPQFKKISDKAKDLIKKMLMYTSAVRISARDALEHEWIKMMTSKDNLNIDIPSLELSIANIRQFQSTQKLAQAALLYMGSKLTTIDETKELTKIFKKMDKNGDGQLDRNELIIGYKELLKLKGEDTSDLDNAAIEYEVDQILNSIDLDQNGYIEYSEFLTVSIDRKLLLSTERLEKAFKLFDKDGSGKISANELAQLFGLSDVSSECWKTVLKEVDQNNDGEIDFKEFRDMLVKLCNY

Protein kinase 7 (PK7), Plasmodium falciparum 3D7 (PF3D7_0213400), sequence (Q7YTF7 1-343): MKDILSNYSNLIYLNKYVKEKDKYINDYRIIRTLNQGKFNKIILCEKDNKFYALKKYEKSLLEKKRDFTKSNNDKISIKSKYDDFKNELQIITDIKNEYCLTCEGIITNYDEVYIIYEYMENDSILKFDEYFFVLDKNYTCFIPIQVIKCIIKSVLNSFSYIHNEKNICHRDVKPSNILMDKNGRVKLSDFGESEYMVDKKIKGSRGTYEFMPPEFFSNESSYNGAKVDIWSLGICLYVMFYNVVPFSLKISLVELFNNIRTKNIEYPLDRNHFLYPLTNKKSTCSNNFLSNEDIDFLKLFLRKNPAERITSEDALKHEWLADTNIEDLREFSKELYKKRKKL
L-lactate dehydrogenase (Plasmodium falciparum (isolate CDC / Honduras)), sequence (Q27743 whole entry, looked up): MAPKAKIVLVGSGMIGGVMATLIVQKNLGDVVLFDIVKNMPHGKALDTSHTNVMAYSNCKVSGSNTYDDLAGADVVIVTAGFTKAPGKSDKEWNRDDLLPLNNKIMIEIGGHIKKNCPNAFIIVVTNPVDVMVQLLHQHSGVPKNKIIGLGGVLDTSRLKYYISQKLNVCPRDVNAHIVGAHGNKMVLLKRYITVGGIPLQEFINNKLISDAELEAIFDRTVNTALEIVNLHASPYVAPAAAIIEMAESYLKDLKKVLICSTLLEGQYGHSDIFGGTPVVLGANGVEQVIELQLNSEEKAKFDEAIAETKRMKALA
Calcium-dependent protein kinase 1 (Plasmodium falciparum (isolate 3D7)), sequence (P62344 whole entry, looked up): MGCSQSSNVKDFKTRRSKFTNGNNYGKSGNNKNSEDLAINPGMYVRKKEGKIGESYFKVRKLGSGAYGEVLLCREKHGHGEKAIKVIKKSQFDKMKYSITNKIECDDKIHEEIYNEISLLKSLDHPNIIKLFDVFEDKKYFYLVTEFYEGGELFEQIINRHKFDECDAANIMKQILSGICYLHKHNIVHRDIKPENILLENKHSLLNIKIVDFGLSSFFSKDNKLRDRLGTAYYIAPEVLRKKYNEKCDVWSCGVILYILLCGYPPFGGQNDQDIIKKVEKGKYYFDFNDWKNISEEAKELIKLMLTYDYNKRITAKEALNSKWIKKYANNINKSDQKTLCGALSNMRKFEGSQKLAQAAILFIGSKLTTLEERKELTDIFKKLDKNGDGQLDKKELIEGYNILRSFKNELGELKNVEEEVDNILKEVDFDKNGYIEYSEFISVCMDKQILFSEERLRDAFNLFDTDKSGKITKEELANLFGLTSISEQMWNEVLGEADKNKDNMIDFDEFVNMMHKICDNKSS
Plasmodium falciparum protein kinase 6 (PK6, PF3D7_1337100), sequence (Q8IDW1 1-305): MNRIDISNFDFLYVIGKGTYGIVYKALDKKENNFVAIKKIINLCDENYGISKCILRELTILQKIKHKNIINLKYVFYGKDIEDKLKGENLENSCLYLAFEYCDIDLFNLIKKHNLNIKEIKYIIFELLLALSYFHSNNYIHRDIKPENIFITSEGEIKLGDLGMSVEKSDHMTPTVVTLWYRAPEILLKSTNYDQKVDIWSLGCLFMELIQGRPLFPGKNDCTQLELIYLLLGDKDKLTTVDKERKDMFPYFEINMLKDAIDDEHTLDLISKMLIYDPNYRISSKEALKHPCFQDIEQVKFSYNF

Cc1[nH]c(C)c(-c2ccc(Br)cc2)c(=O)c1Cl
active: growth inhibition [1] 77% | growth inhibition [4] 94%
inactive: inhibition [2] 22% | inhibition [3] -2% | outcome [5] | outcome [6] | outcome [7] | outcome [8]

S=c1nc(-c2ccccc2)n2ccsc2n1
inactive: growth inhibition [1] 0% | inhibition [2] 3% | inhibition [3] -6% | outcome [5] | outcome [6] | outcome [7] | outcome [8]
active: growth inhibition [4] 95%

COc1cccc(CNC(=O)c2cccc(-c3cccc(CN4CCC(N5CCCC5)CC4)c3)n2)c1
active: growth inhibition [1] 76% | growth inhibition [4] 100%
inactive: inhibition [2] 22% | inhibition [3] 1% | outcome [5] | outcome [6] | outcome [7] | outcome [8]

Cc1cccc(-c2nn(-c3ccccc3)c3[nH]c(=O)c(CN4CCSCC4)cc23)c1
active: growth inhibition [1] 98% | growth inhibition [4] 98%
inactive: inhibition [2] -3% | inhibition [3] 0% | outcome [5] | outcome [6] | outcome [7] | outcome [8]

CCN1[C@@H](c2ccc(Cl)cc2)[C@@H](CNCc2ccccc2O)C[C@@]1(C)CO
inactive: inhibition [2] 47% | inhibition [3] -3% | outcome [5] | outcome [6] | outcome [7] | outcome [8]
active: growth inhibition [1] 99% | growth inhibition [4] 99%

CN1CCC(C(=O)N(Cc2ccc(-c3ccc(CNCCc4ccccc4)cn3)cc2)C2Cc3ccccc3C2)CC1
inactive: inhibition [3] -2% | outcome [5] | outcome [6] | outcome [7] | outcome [8]
active: growth inhibition [1] 97% | inhibition [2] 65% | growth inhibition [4] 88%

O=C(Nc1ccon1)c1cc(-c2cccnc2)nc2ccc(Cl)cc12
active: growth inhibition [1] 76% | growth inhibition [4] 98%
inactive: inhibition [2] -4% | inhibition [3] 6% | outcome [5] | outcome [6] | outcome [7] | outcome [8]

NC(=O)c1ccsc1NC(=O)CNC(c1ccccc1)c1ccccc1
inactive: growth inhibition [1] 37% | inhibition [2] 8% | inhibition [3] 3% | outcome [5] | outcome [6] | outcome [7] | outcome [8]
active: growth inhibition [4] 88%

CC(C)Cc1cn(-c2nc(-c3nc4ccccc4[nH]3)cs2)c2cc(Cl)ccc12
active: growth inhibition [1] 68% | growth inhibition [4] 99%
inactive: inhibition [2] 9% | inhibition [3] -3% | outcome [5] | outcome [6] | outcome [7] | outcome [8]

c1ccc2[nH]c(-c3ccc(-c4ccc(CN5CCCCC5)cc4)cc3)nc2c1
inactive: inhibition [2] 27% | inhibition [3] 2% | outcome [5] | outcome [6] | outcome [7] | outcome [8]
active: growth inhibition [1] 100% | growth inhibition [4] 99%

Cc1ccc(Nc2nccc(NCC(O)c3cccc(F)c3)n2)cc1 (centres undefined)
active: growth inhibition [4] 95%
inactive: growth inhibition [1] 26% | inhibition [2] 24% | inhibition [3] -7% | outcome [5] | outcome [6] | outcome [7] | outcome [8]

CC(C)CNCc1cccc(-c2ccc(CN(C(=O)NCCc3ccccc3)C3CCN(Cc4ccccc4)CC3)cc2)c1
active: inhibition [2] 99% | growth inhibition [4] 98%
inactive: growth inhibition [1] 47% | inhibition [3] 5% | outcome [5] | outcome [6] | outcome [7] | outcome [8]

CC(Oc1c(C2CCN(CCCCNC(=O)c3ccc(-c4ccc(C#N)cc4)cc3)CC2)ccc2c1CCCC2)C(N)=O (centres undefined)
inactive: inhibition [2] 41% | inhibition [3] -3% | outcome [5] | outcome [6] | outcome [7] | outcome [8]
active: growth inhibition [1] 83% | growth inhibition [4] 100%

CCOc1cc(O)c(-c2nc(N)ncc2-c2ccc3c(c2)OCCO3)cc1CC
inactive: inhibition [2] -5% | inhibition [3] -1% | outcome [5] | outcome [6] | outcome [7] | outcome [8]
active: growth inhibition [1] 68% | growth inhibition [4] 99%

Cc1csc(-c2nc(NCCc3c(C)noc3C)ncc2-c2ccsc2)n1
active: growth inhibition [1] 82% | growth inhibition [4] 90%
inactive: inhibition [2] 6% | inhibition [3] -4% | outcome [5] | outcome [6] | outcome [7] | outcome [8]

Cc1cc(N2CCCCC2)nc2ccc(NC(=O)c3cc(=O)c4ccccc4o3)cc12
inactive: growth inhibition [1] 19% | inhibition [2] 15% | inhibition [3] -7% | outcome [5] | outcome [6] | outcome [7] | outcome [8]
active: growth inhibition [4] 98%

Cc1cccc(Nc2nccc(Nc3cccc(C(=O)NCCN4CCOCC4)c3)n2)c1
inactive: growth inhibition [1] 11% | inhibition [2] 10% | inhibition [3] -2% | outcome [5] | outcome [6] | outcome [7] | outcome [8]
active: growth inhibition [4] 91%

O=C(C=Cc1ccc(Cl)c(Cl)c1)NCCCCCN1CCCC(CCCNC(=O)c2ccc3c(c2)OCO3)C1 (centres undefined)
active: growth inhibition [4] 95%
inactive: growth inhibition [1] 4% | inhibition [2] 30% | inhibition [3] 3% | outcome [5] | outcome [6] | outcome [7] | outcome [8]

Cc1[nH]c(C)c(-c2ccc(-c3ccccc3)nc2)c(=O)c1Br
inactive: inhibition [2] -3% | inhibition [3] -1% | outcome [5] | outcome [6] | outcome [7] | outcome [8]
active: growth inhibition [1] 95% | growth inhibition [4] 96%

O=C(Cn1c(SCc2cccc(F)c2F)cc(=O)c2ccccc21)N(Cc1ccc(-c2ccc(C(F)(F)F)cc2)cc1)C1CCN(CCO)CC1
active: growth inhibition [1] 81% | inhibition [2] 50% | growth inhibition [4] 89%
inactive: inhibition [3] 4% | outcome [5] | outcome [6] | outcome [7] | outcome [8]

O=C(NCc1cccc(Cl)c1)c1ccc(CNC2CCN(Cc3ccccc3)CC2)cc1
active: growth inhibition [1] 50% | growth inhibition [4] 100%
inactive: inhibition [2] 13% | inhibition [3] 5% | outcome [5] | outcome [6] | outcome [7] | outcome [8]

COCCNCc1cccc(-c2ccc3c(Nc4ccc(F)cc4Cl)ccnc3c2)c1
active: growth inhibition [1] 100% | growth inhibition [4] 103%
inactive: inhibition [2] 8% | inhibition [3] 3% | outcome [5] | outcome [6] | outcome [7] | outcome [8]

COc1c(C2=CCN(CCCCNC(=O)c3ccc(-c4ccc(C#N)cc4)cc3)CC2)ccc2c1CCCC2
inactive: inhibition [2] 44% | inhibition [3] 7% | outcome [5] | outcome [6] | outcome [7] | outcome [8]
active: growth inhibition [1] 82% | growth inhibition [4] 94%

O=C(CCCCCCc1ccccc1)Nc1ccc2nc3c(c(NCc4ccccc4)c2c1)CCCC3
inactive: inhibition [2] 19% | inhibition [3] -3% | outcome [5] | outcome [6] | outcome [7] | outcome [8]
active: growth inhibition [1] 98% | growth inhibition [4] 101%

O=C(Oc1ccc(Cl)cc1C(=O)Nc1ccc([N+](=O)[O-])cc1Cl)c1ccccc1
inactive: growth inhibition [1] 19% | inhibition [3] 3% | outcome [5] | outcome [6] | outcome [7] | outcome [8]
active: inhibition [2] 88% | growth inhibition [4] 97%

Clc1ccc(CNCC2CCN(CC3CCCCC3)CC2)cc1Cl
active: growth inhibition [4] 92%
inactive: growth inhibition [1] 6% | inhibition [2] 18% | inhibition [3] 4% | outcome [5] | outcome [6] | outcome [7] | outcome [8]

O=C(NCCCN1CCOCC1)c1ccc(-c2cccc(NC(=O)c3ccc(Cl)c(Cl)c3)c2)cc1
active: growth inhibition [1] 68% | growth inhibition [4] 100%
inactive: inhibition [2] 3% | inhibition [3] 3% | outcome [5] | outcome [6] | outcome [7] | outcome [8]

Nc1nccc2ccc(-c3cccnc3)cc12
active: growth inhibition [1] 95% | growth inhibition [4] 97%
inactive: inhibition [2] 9% | inhibition [3] 2% | outcome [5] | outcome [6] | outcome [7] | outcome [8]

CC(CN1CCN(C)CC1)C(=O)Nc1ccc(-c2cccc(-c3nc4ccccc4[nH]3)c2)cc1 (centres undefined)
active: growth inhibition [1] 81% | growth inhibition [4] 94%
inactive: inhibition [2] 4% | inhibition [3] 3% | outcome [5] | outcome [6] | outcome [7] | outcome [8]

COc1ccc2c(NN=Cc3ccncc3)cc(C)nc2c1
active: growth inhibition [1] 95% | growth inhibition [4] 99%
inactive: inhibition [2] -4% | inhibition [3] -4% | outcome [5] | outcome [6] | outcome [7] | outcome [8]

Cc1cccc2[nH]c(-c3ccc(-c4cccc(NC(=O)C(C)CN5CCN(C)CC5)c4)s3)nc12 (centres undefined)
inactive: inhibition [2] 11% | inhibition [3] -6% | outcome [5] | outcome [6] | outcome [7] | outcome [8]
active: growth inhibition [1] 75% | growth inhibition [4] 97%

CC1(C)N=C(N)N=C(N)N1OCCCOc1ccccc1N
inactive: inhibition [3] 8% | outcome [5] | outcome [6] | outcome [7] | outcome [8]
active: growth inhibition [1] 95% | inhibition [2] 70% | growth inhibition [4] 93%

CC(C)Cc1cnc2nc(N)nc(N)c2c1
inactive: growth inhibition [1] -2% | inhibition [3] 1% | outcome [5] | outcome [6] | outcome [7] | outcome [8]
active: inhibition [2] 66% | growth inhibition [4] 98%

CC(C)(C)OC(=O)NCCc1cccc(-c2c[nH]c3ncc(-c4cccc(NS(C)(=O)=O)c4)cc23)c1
active: growth inhibition [1] 71% | growth inhibition [4] 97%
inactive: inhibition [2] 16% | inhibition [3] -3% | outcome [5] | outcome [6] | outcome [7] | outcome [8]

Cc1nc(-c2cccc3c(NC(=O)Nc4ccc5nccc(N6CCN(C)CC6)c5c4)cccc23)no1
active: growth inhibition [1] 84% | growth inhibition [4] 100%
inactive: inhibition [2] -4% | inhibition [3] -2% | outcome [5] | outcome [6] | outcome [7] | outcome [8]

COc1ccc(C=NNc2nc3ccccc3[nH]2)cc1O
active: growth inhibition [4] 95%
inactive: growth inhibition [1] 13% | inhibition [2] 15% | inhibition [3] 0% | outcome [5] | outcome [6] | outcome [7] | outcome [8]

CC(=O)Oc1c(C2CCN(CCCCNC(=O)c3ccc(NC(=O)c4ccc(Cl)cc4)cc3)CC2)ccc2c1CCCC2
inactive: inhibition [2] 21% | inhibition [3] 2% | outcome [5] | outcome [6] | outcome [7] | outcome [8]
active: growth inhibition [1] 80% | growth inhibition [4] 100%

COc1ccccc1COc1c(C)nc(N)nc1N
active: growth inhibition [4] 98%
inactive: growth inhibition [1] 1% | inhibition [2] 32% | inhibition [3] -1% | outcome [5] | outcome [6] | outcome [7] | outcome [8]
